# High-throughput results (PubChem)
# Cruzain noTriton = qHTS Assay for Promiscuous and Specific Inhibitors of Cruzain (without detergent). hit rate 2.3% among 200,000. AID 1476, 2009. Potency, µM, for inactives: max response, negative = inhibition, actives largely listed as inhibitors. purified cruzain, Z-FR-AMC fluorescence, no detergent. Cruzipain (Trypanosoma cruzi), P25779;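 also: plate controls were enzyme without inhibitor for no effect and buffer without enzyme for full effect; nearly all actives have a fitted effect of over 40% in size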
# Target sequence (P25779 123-467 limits assumed): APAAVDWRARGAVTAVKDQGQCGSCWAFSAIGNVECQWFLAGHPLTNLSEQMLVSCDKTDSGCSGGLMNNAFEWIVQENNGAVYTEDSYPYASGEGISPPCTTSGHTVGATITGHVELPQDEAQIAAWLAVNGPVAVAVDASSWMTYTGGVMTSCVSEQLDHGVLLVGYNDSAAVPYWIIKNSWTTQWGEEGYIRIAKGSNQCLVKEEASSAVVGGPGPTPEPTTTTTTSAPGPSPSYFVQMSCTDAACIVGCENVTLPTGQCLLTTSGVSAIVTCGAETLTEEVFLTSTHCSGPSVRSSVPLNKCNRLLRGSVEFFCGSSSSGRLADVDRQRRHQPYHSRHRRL
#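 Purified cruzain at 1.5 nM, pre-incubated 15 min with compound at room temperature in 100 mM sodium acetate pH 5.5, 5 mM DTT, 0.00005% Triton X-100. Reaction started with 2 uM Z-FR-AMC; AMC fluorescence increase over 60 s gives rate.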
# Cruzain Triton = qHTS Assay for Promiscuous and Specific Inhibitors of Cruzain (with detergent); hit rate 0.43% among 200,000; Potency, µM, without a hit: max response, negative = inhibition, usual class: inhibitors; AID 1478, 2009; purified cruzain, Z-FR-AMC fluorescence, 0.01% Triton;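 also: plate controls were neutral wells for no effect and buffer without enzyme for full effect; nearly all actives have a fitted effect of over 40% in size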
#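 Enzyme 1.5 nM, Z-FR-AMC 2 uM, NaOAc 100 mM pH 5.5, DTT 5 mM, Triton X-100 0.01%; 15 min RT compound preincubation; kinetic ex360/em450, 60 s delta.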
# Papain counter = qHTS Assay for Inhibitors of Papain: Counterscreen for Cruzain Assay | shares compounds with Cruzain Triton | purified papain, Z-FR-AMC fluorescence cleavage | Potency, µM, for the others: max response, negative = inhibition, most hits filed as inhibitors | hit rate 41% among 410;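 also: 0% = no-compound wells and -100% = no-enzyme wells; nearly all actives have a fitted effect of over 35% in size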
# * hit, by the source's call; ? = inconclusive; . = no result shown. In the library only some 2.5% were active in any assay of this set; here they are far more common. Calls follow the shape of the dose curve; as a rule, active = well fitted curve in the direction sought with a large enough effect; inconclusive = small, poorly fitted or top-dose-only effect, or another doubt; inactive = no such curve, though single readings can be large; an effect the other way counts as inactive or inconclusive. Potency is read from the fitted curve at half-maximal effect.
SMILES,Cruzain noTriton,Cruzain Triton,Papain counter
C=CCC(C)(O)/C=C/c1ccccc1 (centres undefined),-7.0%,4.2%,.
CCOc1cccc(-c2nn3c(-c4cc(C)[nH]n4)nnc3s2)c1,-3.7%,0.7%,8.2%
Cc1ccc2c(c1)-c1c(cnn1CC(=O)N1CCN(c3ccccc3F)CC1)CO2,-5.0%,1.0%,.
Cc1ccc(O/C=C2/Nn3c(nnc3-c3cc(-c4ccccc4)n[nH]3)S2)cc1,.,.,9.1%
CCOc1ccc(NC(=O)c2ccc(CNc3c(NC4CCCCC4)c(=O)c3=O)cc2)cc1,3.98µM*,0.1%,7.7%
NC(=O)CSc1oc(-c2cccs2)nc1S(=O)(=O)c1ccc(Br)cc1,-5.3%,-6.0%,.
COc1ccc(Nc2oc(-c3ccc(COc4ccccc4)o3)nc2C#N)cc1,?,2.0%,.
Cc1ccc(OCC(=O)Nc2ccc(C(=O)OCc3cc(=O)n4ccsc4n3)cc2)cc1C,-0.3%,-0.8%,.
NC(=O)C1CCN(C(=O)c2ccc(NC(=O)c3nsc4ccccc34)cc2)CC1,2.6%,-0.8%,.
CCOc1ccc(OCc2ccc(C(=O)O)o2)cc1,-3.5%,0.0%,.
NCCCc1ccc2oc3ccccc3c2c1,-7.9%,-0.4%,.
Cc1cccc(Nc2nc(C#N)nc(NC3CCCC3)n2)c1,.,.,0.447µM*
COC(=O)CCC(C)C1CCC2C3CC[C@H]4CC(O)CC[C@@]4(C)C3CC(O)[C@]12C (some centres undefined),?,-9.1%,-6.0%
CCOC(=O)N1CCN(C(=O)CN(c2cc(Cl)ccc2OC)S(=O)(=O)c2ccccc2)CC1,?,2.7%,.
CCN(CC)C(=O)c1ccc2c(c1)N(Cc1c(F)cccc1Cl)C(=O)c1ccccc1S2,-5.7%,-5.5%,.
COc1ccc(-c2nn(-c3ccccc3)cc2/C=C/C(=O)OCC(=O)Nc2ccc(C#N)cc2)cc1,?,-12.8%,.
COc1ccc(-c2ccc(-c3nnc(-c4cc(OC)ccc4OC)o3)cc2)cc1,25.1µM*,?,11.2µM*
O=C(NC1CCCC1)c1ccc2nc(-c3ccco3)c(-c3ccco3)nc2c1,5.01µM*,14.1µM*,14.1µM*
C=CCn1c(SCC(=O)Nc2cc3oc4ccccc4c3cc2OC)nnc1-c1cnccn1,?,0.1%,4.5%
Cc1ccccc1OCCCn1c(CCNC(=O)C2CCCCC2)nc2ccccc21,2.7%,3.16µM*,-18.8%
Cc1cccc(S(=O)(=O)c2c(N)n(/N=C/c3ccco3)c3nc4ccccc4nc23)c1,-21.6%,-4.8%,.
CCOC(=O)C1CCCN(S(=O)(=O)c2cc3c(cc2C)NC(=O)CO3)C1 (centres undefined),-2.3%,-10.1%,.
CCN(C(=O)Cn1c(C(=O)OC)cc2oc3ccccc3c21)c1cccc(C)c1,-1.7%,-18.3%,.
O=C(NC(=S)Nc1nc2ccccc2s1)c1cccs1,-26.0%,-8.9%,.
CC(=O)NCC(=O)OCC(=O)c1ccc(C)cc1,5.8%,7.0%,.
SMILES,Cruzain noTriton,Cruzain Triton,Papain counter
CSc1ccc(C(=S)N2CCN(C)CC2)cc1,11.3%,3.1%,.
CC(CCc1nc2ccccc2s1)(c1ccc(O)cc1)c1ccc(O)cc1,-6.3%,-4.7%,.
O=C(CNC(=O)C1CCCCC1)OCC(=O)c1ccc(C2CCCCC2)cc1,.,.,-3.7%
Cc1cccc(N(C)C(=O)Cn2c(=O)oc3cc(S(=O)(=O)N4CCCCC4)ccc32)c1,-10.1%,0.1%,.
c1ccoc1,-5.0%,-1.2%,.
CCCSC1=NC2(CCN(C(=O)NC3CCCCC3)CC2)N=C1c1ccc(OC)cc1,4.5%,-5.3%,.
CC1CCN(c2oc(-c3cccc4ccccc34)nc2C#N)CC1,?,31.6µM*,39.8µM*
CCCCn1c(=O)c(C(=O)c2ccccc2)nc2ccccc21,6.7%,-4.4%,.
COc1ccc(C(C(=O)NC2CCCC2)N(C(=O)c2ccoc2C)c2ccccc2)cc1 (centres undefined),-7.0%,-1.7%,.
CCOc1ccc(C(=O)COC(=O)CNC(=O)C2CCCCC2)cc1,.,.,-27.5%
Cc1ccccc1OCCCCn1c(CCNC(=O)C2CCCCC2)nc2ccccc21,.,.,11.2µM*
COc1ccc(C2=C(C)C(=O)N(Cc3ccc(C(=O)Nc4cccc(F)c4)cc3)S2(=O)=O)cc1,?,-15.9%,.
CC(=O)OC1(C(F)(F)F)Oc2ccccc2NC1=O (centres undefined),1.26µM*,0.891µM*,7.94µM*
CC(C)CC(=O)OC1C(N2CCOCC2)c2c(ccc(/C=C/C(=O)N3CCOCC3)c2O)OC1(C)C (centres undefined),?,-24.2%,14.1µM*
CCc1ccc(NC(=O)Nc2ccccc2OCc2cc(=O)n3ccccc3n2)cc1,6.0%,2.7%,.
